Laboratory results: PubChem BioAssay AID1159580 (chemical genetic matrix, 2015)
Several values for one entry are separate records, joined by “and”; a condition that tells them apart may be missing. Equal values may be shown once. About 2,000 (36%) of roughly 5,500 compounds were called active. Roughly 18% stayed inconclusive and do not appear here. Rule as the data show it: active = normalized growth mostly below about 0.91 (no sharp cut-off); inconclusive = no clear call, values can overlap the other calls; inactive = mostly above about 0.92. The list shows a part of the results.

Assay: chemical genetic growth profiling, strain panel (AID 1159580);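 also: tested at 20 µM; growth read once vehicle control cultures reached saturation at 30 °C; 1 = growth at the plate median or of vehicle wells; lower values mean less growth of the strain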
Conditions: S. cerevisiae deletion strains, growth OD

Measured: normalized growth

COc1ccc(-c2cc(=O)c3c(O)c(OC)c(O[C@H]4O[C@H](CO[C@@H]5O[C@@H](C)[C@H](O)[C@@H](O)[C@H]5O)[C@@H](O)[C@H](O)[C@H]4O)cc3o2)cc1
inactive: locus YAL021C, strain ccr4, stronger effect = lower value 1.02 | locus YAL026C, strain drs2, stronger effect = lower value 1 | locus YAL030W, strain snc1, stronger effect = lower value 1.01 | locus YBL061C, strain skt5, stronger effect = lower value 0.996 | locus YBR009C, strain hhf1, stronger effect = lower value 1 | locus YBR021W, strain FUR4, stronger effect = lower value 1.02 | locus YBR023C, strain chs3, stronger effect = lower value 0.996 | locus YBR171W, strain sec66, stronger effect = lower value 0.989 | locus YBR229C, strain ROT2, stronger effect = lower value 1.01 | locus YBR231C, strain swc5, stronger effect = lower value 0.977 | locus YBR279W, strain paf1, stronger effect = lower value 0.987 | locus YCL011C, strain gbp2, stronger effect = lower value 0.991 | locus YCL016C, strain dcc1, stronger effect = lower value 1.01 | locus YCL029C, strain bik1, stronger effect = lower value 1.04 | locus YCL061C, strain MRC1, stronger effect = lower value 1 | locus YCL069W, strain vba3, stronger effect = lower value 1 | locus YCR088W, strain abp1, stronger effect = lower value 1.01 | locus YDL005C, strain med2, stronger effect = lower value 1 | locus YDL035C, strain GPR1, stronger effect = lower value 1.02 | locus YDL040C, strain nat1, stronger effect = lower value 0.98 | locus YDL074C, strain BRE1, stronger effect = lower value 1.01 | locus YDL101C, strain DUN1, stronger effect = lower value 1.02 | locus YDL185W, strain tfp1, stronger effect = lower value 1.01 | locus YDL192W, strain arf1, stronger effect = lower value 1.01 | locus YDR001C, strain nth1, stronger effect = lower value 1 | locus YDR069C, strain doa4, stronger effect = lower value 0.967 | locus YDR101C, strain arx1, stronger effect = lower value 1.02 | locus YDR137W, strain rgp1, stronger effect = lower value 1.05 | locus YDR150W, strain NUM1, stronger effect = lower value 1.01 | locus YDR159W, strain sac3, stronger effect = lower value 0.995 | locus YDR162C, strain NBP2, stronger effect = lower value 1.03 | locus YDR195W, strain ref2 0.978 | locus YDR297W, strain sur2, stronger effect = lower value 0.988 | locus YDR318W, strain mcm21, stronger effect = lower value 1.02 | locus YDR334W, strain swr1, stronger effect = lower value 0.99 | locus YDR335W, strain msn5, stronger effect = lower value 1 | locus YDR388W, stronger effect = lower value 1.01 | locus YDR392W, strain spt3, stronger effect = lower value 0.981 | locus YDR502C, strain sam2, stronger effect = lower value 1.01 | locus YEL003W, strain gim4, stronger effect = lower value 0.982 | locus YEL037C, strain rad23, stronger effect = lower value 1 | locus YEL061C, strain CIN8 (second series), stronger effect = lower value 0.996 | locus YER015W, strain faa2, stronger effect = lower value 0.984 | locus YER016W, strain bim1, stronger effect = lower value 0.992 | locus YER110C, stronger effect = lower value 1.02 | locus YER111C, strain swi4, stronger effect = lower value 0.979 | locus YER155C, strain BEM2 (second series), stronger effect = lower value 0.972 | locus YER155C, strain BEM2, stronger effect = lower value 1.04 | locus YER167W, strain BCK2, stronger effect = lower value 1.02 | locus YFR010W, strain ubp6, stronger effect = lower value 0.994 | locus YGL078C, strain dbp3, stronger effect = lower value 1.01 | locus YGL086W, strain mad1, stronger effect = lower value 1.01 | locus YGL167C, strain pmr1, stronger effect = lower value 0.983 | locus YGL173C, strain kem1, stronger effect = lower value 0.996 | locus YGL227W, strain vid30, stronger effect = lower value 1 | locus YGL240W, strain doc1, stronger effect = lower value 0.998 | locus YGL248W, strain PDE1, stronger effect = lower value 1.01 | locus YGL253W, strain hxk2, stronger effect = lower value 1 | locus YGR078C, strain PAC10, stronger effect = lower value 0.999 | locus YGR135W, strain pre9, stronger effect = lower value 0.993 | locus YGR229C, strain SMI1, stronger effect = lower value 1.16 | locus YGR252W, strain gcn5, stronger effect = lower value 0.955 | locus YHR013C, strain ard1, stronger effect = lower value 1 | locus YHR027C, strain rpn1, stronger effect = lower value 0.99 | locus YHR030C, strain SLT2, stronger effect = lower value 1.02 and 0.993 | locus YHR079C, strain IRE1 (second series), stronger effect = lower value 1.01 | locus YHR079C, strain IRE1, stronger effect = lower value 1.01 | locus YHR094C, strain hxt1, stronger effect = lower value 1.01 | locus YHR129C, strain ARP1, stronger effect = lower value 1 | locus YHR142W, strain chs7, stronger effect = lower value 1.01 | locus YHR200W, strain rpn10, stronger effect = lower value 1.01 | locus YIL066C, strain RNR3, stronger effect = lower value 1.02 | locus YIL073C, strain SPO22, stronger effect = lower value 1.08 | locus YIL125W, strain kgd1, stronger effect = lower value 1.01 | locus YIR030C, strain dcg1, stronger effect = lower value 1.02 | locus YJL092W, strain hpr5, stronger effect = lower value 0.994 | locus YJL095W, strain BCK1 (second series), stronger effect = lower value 1 | locus YJL095W, strain BCK1, stronger effect = lower value 1.02 and 0.995 | locus YJL115W, strain asf1, stronger effect = lower value 0.999 | locus YJL129C, strain trk1, stronger effect = lower value 0.994 | locus YJL134W, strain LCB3, stronger effect = lower value 1.02 | locus YJL154C, strain vps35, stronger effect = lower value 1 | locus YJL164C, strain tpk1, stronger effect = lower value 1 | locus YJL166W, strain qcr8, stronger effect = lower value 1 | locus YJL168C, strain set2, stronger effect = lower value 1 | locus YJL187C, strain SWE1 (second series), stronger effect = lower value 1.01 | locus YJL187C, strain SWE1, stronger effect = lower value 1.02 | locus YJR066W, strain TOR1, stronger effect = lower value 0.906 | locus YKL009W, strain mrt4, stronger effect = lower value 1.05 | locus YKL068W, stronger effect = lower value 1.02 | locus YKL085W, strain MDH1 (second series), stronger effect = lower value 1.02 | locus YKL085W, strain MDH1, stronger effect = lower value 1.02 | locus YKL160W, strain elf1, stronger effect = lower value 0.997 | locus YKL190W, strain CNB1, stronger effect = lower value 1.01 | locus YKR001C, strain vps1, stronger effect = lower value 1.01 | locus YKR026C, strain gcn3, stronger effect = lower value 0.992 | locus YKR091W, strain srl3, stronger effect = lower value 0.998 | locus YLL001W, strain dnm1, stronger effect = lower value 1 | locus YLL026W, stronger effect = lower value 0.998 | locus YLL041C, strain sdh2, stronger effect = lower value 1 | locus YLR027C, strain aat2, stronger effect = lower value 0.988 | locus YLR039C, strain RIC1, stronger effect = lower value 1.1 | locus YLR058C, strain SHM2, stronger effect = lower value 1.02 | locus YLR102C, strain apc9, stronger effect = lower value 1.02 | locus YLR113W, strain HOG1, stronger effect = lower value 1.04 | locus YLR221C, strain rsa3, stronger effect = lower value 0.995 | locus YLR258W, strain gsy2, stronger effect = lower value 1.02 | locus YLR262C, strain YPT6 (second series), stronger effect = lower value 1.03 | locus YLR268W, strain sec22, stronger effect = lower value 1.03 | locus YLR320W, strain mms22, stronger effect = lower value 0.998 | locus YLR342W, strain FKS1 (second series), stronger effect = lower value 1.03 | locus YLR342W, strain FKS1, stronger effect = lower value 1 | locus YLR357W, strain rsc2, stronger effect = lower value 0.964 | locus YLR370C, strain arc18, stronger effect = lower value 0.995 | locus YLR371W, strain rom2, stronger effect = lower value 1.03 | locus YLR384C, strain iki3, stronger effect = lower value 0.978 | locus YLR418C, strain cdc73, stronger effect = lower value 1.03 | locus YML016C, strain PPZ1, stronger effect = lower value 0.991 | locus YML032C, strain rad52, stronger effect = lower value 1.03 | locus YML120C, strain ndi1, stronger effect = lower value 1.01 | locus YML124C, strain tub3, stronger effect = lower value 1.02 | locus YMR058W, strain fet3, stronger effect = lower value 0.928 | locus YMR078C, strain ctf18, stronger effect = lower value 1.02 | locus YMR125W, strain sto1, stronger effect = lower value 1 | locus YMR129W, stronger effect = lower value 0.996 | locus YMR205C, strain PFK2, stronger effect = lower value 1.05 | locus YMR223W, strain ubp8, stronger effect = lower value 1.01 | locus YMR231W, strain pep5, stronger effect = lower value 0.96 | locus YMR307W, strain GAS1, stronger effect = lower value 1.08 | locus YNL067W, strain RPL9B, stronger effect = lower value 1.01 | locus YNL071W, strain lat1, stronger effect = lower value 1.01 | locus YNL128W, strain TEP1, stronger effect = lower value 1.03 | locus YNL183C, strain NPR1, stronger effect = lower value 0.938 | locus YNL209W, strain ssb2, stronger effect = lower value 0.986 | locus YNL233W, strain BNI4, stronger effect = lower value 1.01 | locus YNL248C, strain rpa49, stronger effect = lower value 0.996 | locus YNL250W, strain rad50, stronger effect = lower value 1.04 | locus YNL271C, strain bni1, stronger effect = lower value 1.01 | locus YNL298W, strain CLA4, stronger effect = lower value 1.02 | locus YNL307C, strain MCK1, stronger effect = lower value 1.01 | locus YNL322C, strain KRE1 (second series), stronger effect = lower value 1 | locus YNR049C, strain mso1, stronger effect = lower value 1 | locus YNR052C, strain pop2, stronger effect = lower value 1.01 | locus YOL012C, strain htz1 0.859 | locus YOL147C, strain pex11, stronger effect = lower value 0.996 | locus YOR001W, strain rrp6, stronger effect = lower value 0.98 | locus YOR061W, strain CKA2, stronger effect = lower value 1.02 | locus YOR069W, strain VPS5, stronger effect = lower value 1.01 | locus YOR070C, strain gyp1, stronger effect = lower value 0.985 | locus YOR080W, strain dia2, stronger effect = lower value 0.992 | locus YOR083W, strain WHI5, stronger effect = lower value 0.998 | locus YOR106W, strain vam3, stronger effect = lower value 0.992 | locus YOR136W, strain idh2, stronger effect = lower value 1.02 | locus YOR144C, strain elg1, stronger effect = lower value 1.02 | locus YOR184W, strain ser1, stronger effect = lower value 1.04 | locus YOR231W, strain MKK1, stronger effect = lower value 1.03 | locus YOR265W, strain rbl2, stronger effect = lower value 1.02 | locus YOR270C, strain vph1, stronger effect = lower value 0.993 | locus YOR290C, strain snf2, stronger effect = lower value 0.992 | locus YOR316C, strain cot1, stronger effect = lower value 1.02 | locus YPL051W, strain arl3, stronger effect = lower value 0.995 | locus YPL078C, strain atp4, stronger effect = lower value 1.03 | locus YPL106C, strain sse1, stronger effect = lower value 0.974 | locus YPL240C, strain hsp82, stronger effect = lower value 0.995 | locus YPL241C, strain CIN2, stronger effect = lower value 1.01 | locus YPL256C, strain CLN2, stronger effect = lower value 0.994 | locus YPR119W, strain clb2, stronger effect = lower value 1.01 | locus YPR141C, strain kar3, stronger effect = lower value 1.02 | locus YPR163C, strain tif3, stronger effect = lower value 0.999 | locus YPR167C, strain met16, stronger effect = lower value 1.01 | strain wtn01, stronger effect = lower value 1.01
